According to the supplement of paper PMC8728848:
The entries come from a sample that favours the strongest signals as a whole.

Tests used:
Assay in all cases: glycan array binding signal (z-score within array); higher = stronger binding
Details in all cases: glycan notation: IUPAC condensed, linker removed
[1] = molecular target: Fuc(a1-2)Gal(b1-3)GlcNAc(b1-3)Gal(b1-4)Glc
Method in brief: (§1)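 Negative Z-scores can be read as non-binding. The Z-score is calculated within each array and then averaged across arrays of one protein sequence at different concentrations or buffers and across linkers. Arrays, 3228 in all, were curated from the Consortium for Functional Glycomics database and kept only where the protein sequence was available.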

[2] = molecular target: Fuc(a1-2)Gal(b1-3)[Fuc(a1-4)]GlcNAc(b1-3)[Gal(b1-4)GlcNAc(b1-6)]Gal(b1-4)Glc
Method in brief: as §1

[3] = molecular target: Fuc(a1-2)Gal(b1-4)GlcNAc(b1-3)Gal(b1-4)GlcNAc(b1-3)Gal(b1-4)GlcNAc
Method in brief: as §1

[4] = molecular target: Fuc(a1-2)[Gal(a1-3)]Gal(b1-3)GlcNAc(b1-2)Man(a1-3)[Fuc(a1-2)[Gal(a1-3)]Gal(b1-3)GlcNAc(b1-2)Man(a1-6)]Man(b1-4)GlcNAc(b1-4)GlcNAc
Method in brief: as §1

[5] = molecular target: Fuc(a1-2)[Gal(a1-3)]Gal(b1-4)GlcNAc(b1-2)Man(a1-3)[Fuc(a1-2)[Gal(a1-3)]Gal(b1-4)GlcNAc(b1-2)Man(a1-6)]Man(b1-4)GlcNAc(b1-4)GlcNAc
Method in brief: as §1

[6] = molecular target: Fuc(a1-2)[GalNAc(a1-3)]Gal(b1-4)GlcNAc
Method in brief: as §1

[7] = molecular target: Fuc(a1-2)[GalNAc(a1-3)]Gal(b1-4)GlcNAc(b1-2)Man(a1-3)[Fuc(a1-2)[GalNAc(a1-3)]Gal(b1-4)GlcNAc(b1-2)Man(a1-6)]Man(b1-4)GlcNAc(b1-4)GlcNAc
Method in brief: as §1

[8] = molecular target: Fuc(a1-2)[GalNAc(a1-3)]Gal(b1-4)GlcNAc(b1-3)Gal(b1-4)GlcNAc(b1-3)Gal(b1-4)GlcNAc
Method in brief: as §1

[9] = molecular target: Fuc(a1-2)[GalNAc(b1-3)]Gal
Method in brief: as §1

[10] = molecular target: Fuc(a1-3)[Gal(b1-4)]GlcNAc6S
Method in brief: as §1

[11] = molecular target: Gal(a1-3)Gal(b1-4)GlcNAc(b1-3)GalNAc
Method in brief: as §1

[12] = molecular target: Gal(a1-3)[Gal(a1-4)]Gal(b1-4)GlcNAc
Method in brief: as §1

[13] = molecular target: Gal(a1-4)Gal(b1-3)GlcNAc(b1-2)Man(a1-3)[Gal(a1-4)Gal(b1-3)GlcNAc(b1-2)Man(a1-6)]Man(b1-4)GlcNAc(b1-4)GlcNAc
Method in brief: as §1

[14] = molecular target: Gal(b1-3)Gal(b1-4)GlcNAc(b1-2)Man(a1-3)[Gal(b1-3)Gal(b1-4)GlcNAc(b1-2)Man(a1-6)]Man(b1-4)GlcNAc(b1-4)GlcNAc
Method in brief: as §1

[15] = molecular target: Gal(b1-3)GalNAc(a1-3)[Fuc(a1-2)]Gal(b1-4)GlcNAc
Method in brief: as §1

[16] = molecular target: Gal(b1-3)[Neu5Ac(b2-6)]GalNAc
Method in brief: as §1

[17] = molecular target: Gal(b1-4)GlcNAc(b1-2)[Gal(b1-4)GlcNAc(b1-4)]Man(a1-3)[Gal(b1-4)GlcNAc(b1-2)[Gal(b1-4)GlcNAc(b1-6)]Man(a1-6)]Man(b1-4)GlcNAc(b1-4)GlcNAc
Method in brief: as §1

[18] = molecular target: Gal(b1-4)GlcNAc(b1-3)Gal(b1-3)GlcNAc
Method in brief: as §1

[19] = molecular target: Gal(b1-4)GlcNAc(b1-3)Gal(b1-4)GlcNAc(b1-3)Gal(b1-4)GlcNAc
Method in brief: as §1

[20] = molecular target: Gal(b1-4)GlcNAc(b1-3)[GlcNAc(b1-6)]Gal(b1-4)GlcNAc
Method in brief: as §1

[21] = molecular target: Gal3S(b1-4)[Fuc(a1-3)]Glc
Method in brief: as §1

[22] = molecular target: Gal6S(b1-4)Glc
Method in brief: as §1

[23] = molecular target: GalNAc(b1-3)Gal(a1-6)Gal(b1-4)Glc
Method in brief: as §1

[24] = molecular target: GlcNAc(a1-6)Gal(b1-4)GlcNAc
Method in brief: as §1

[25] = molecular target: GlcNAc(b1-4)GlcNAc(b1-4)GlcNAc(b1-4)GlcNAc(b1-4)GlcNAc
Method in brief: as §1

[26] = molecular target: GlcNAc(b1-6)Gal(b1-4)GlcNAc
Method in brief: as §1

[27] = molecular target: GlcNAc(b1-6)GalNAc
Method in brief: as §1

[28] = molecular target: Kdn(a2-3)Gal(b1-4)Glc
Method in brief: as §1

[29] = molecular target: Kdn(a2-3)Gal(b1-4)GlcNAc
Method in brief: as §1

[30] = molecular target: Man(a1-2)Man(a1-6)[Man(a1-3)]Man(a1-6)[Man(a1-2)Man(a1-2)Man(a1-3)]Man
Method in brief: as §1

[31] = molecular target: Neu5Ac(a2-3)Gal(b1-3)GlcNAc(b1-3)GalNAc
Method in brief: as §1

[32] = molecular target: Neu5Ac(a2-3)Gal(b1-4)GlcNAc(b1-3)Gal(b1-4)GlcNAc(b1-3)Gal(b1-4)GlcNAc
Method in brief: as §1

[33] = molecular target: Neu5Ac(a2-3)Gal(b1-4)[Fuc(a1-3)]GlcNAc
Method in brief: as §1

[34] = molecular target: Neu5Ac(a2-3)Gal6S(b1-4)GlcNAc
Method in brief: as §1

[35] = molecular target: Neu5Ac(a2-6)Gal(b1-4)GlcNAc(b1-2)Man(a1-6)[Gal(b1-4)GlcNAc(b1-2)Man(a1-3)]Man(b1-4)GlcNAc(b1-4)GlcNAc
Method in brief: as §1

[36] = molecular target: Neu5Ac(a2-6)Gal(b1-4)GlcNAc(b1-3)Gal(b1-4)[Fuc(a1-3)]GlcNAc(b1-3)Gal(b1-4)[Fuc(a1-3)]GlcNAc
Method in brief: as §1

[37] = molecular target: Neu5Gc(a2-6)GalNAc
Method in brief: as §1

B1: Gal 3 (Homo sapiens), P17931 (protein)
chain: MADNFSLHDALSGSGNPNPQGWPGAWGNQPAGAGGYPGASYPGAYPGQAPPGAYPGQAPPGAYHGAPGAYPGAPAPGVYPGPPSGPGAYPSSGQPSAPGAYPATGPYGAPAGPLIVPYNLPLPGGVVPRMLITILGTVKPNANILDFQRGNDVAFHFNPRFNENNRRVIVCNTKLDNNWGREERQSVFPFESGKPFKIQVLVEPDHFKVAVNDAHLLQYNHRVKKLNEISKLGISGDIDLTSASYTMI
[1]
  glycan array binding signal (z-score): 1.9
[2]
  glycan array binding signal (z-score): -0.331
[3]
  glycan array binding signal (z-score): 3.62
[4]
  glycan array binding signal (z-score): 3.84
[5]
  glycan array binding signal (z-score): 5.09
[6]
  glycan array binding signal (z-score): 2.16
[7]
  glycan array binding signal (z-score): 4.33
[8]
  glycan array binding signal (z-score): 4.1
[9]
  glycan array binding signal (z-score): -0.382
[10]
  glycan array binding signal (z-score): -0.391
[11]
  glycan array binding signal (z-score): 0.949
[12]
  glycan array binding signal (z-score): -0.388
[13]
  glycan array binding signal (z-score): -0.389
[14]
  glycan array binding signal (z-score): 4.28
[15]
  glycan array binding signal (z-score): 2.57
[16]
  glycan array binding signal (z-score): -0.386
[17]
  glycan array binding signal (z-score): 2.3
[18]
  glycan array binding signal (z-score): 2.35
[19]
  glycan array binding signal (z-score): 4.37
[20]
  glycan array binding signal (z-score): -0.307
[21]
  glycan array binding signal (z-score): -0.39
[22]
  glycan array binding signal (z-score): -0.376
[23]
  glycan array binding signal (z-score): -0.388
[24]
  glycan array binding signal (z-score): -0.392
[25]
  glycan array binding signal (z-score): -0.379
[26]
  glycan array binding signal (z-score): -0.389
[27]
  glycan array binding signal (z-score): -0.391
[28]
  glycan array binding signal (z-score): -0.391
[29]
  glycan array binding signal (z-score): -0.386
[30]
  glycan array binding signal (z-score): -0.379
[31]
  glycan array binding signal (z-score): -0.375
[32]
  glycan array binding signal (z-score): 3.82
[33]
  glycan array binding signal (z-score): -0.39
[34]
  glycan array binding signal (z-score): -0.387
[35]
  glycan array binding signal (z-score): -0.391
[36]
  glycan array binding signal (z-score): -0.386
[37]
  glycan array binding signal (z-score): -0.392
